# PPARg SRC-1 ag = promotes SRC-1 coactivator recruitment by human PPARgamma; 200,000 tested, 0.41% active; P37231; PPARgamma-SRC-1 coactivator recruitment biochemical assay; activation, % at 8 µM; in the data active = activation above about 19%;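 note: 0% = DMSO and 100% = reference agonist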
# Target sequence (P37231 whole entry, looked up): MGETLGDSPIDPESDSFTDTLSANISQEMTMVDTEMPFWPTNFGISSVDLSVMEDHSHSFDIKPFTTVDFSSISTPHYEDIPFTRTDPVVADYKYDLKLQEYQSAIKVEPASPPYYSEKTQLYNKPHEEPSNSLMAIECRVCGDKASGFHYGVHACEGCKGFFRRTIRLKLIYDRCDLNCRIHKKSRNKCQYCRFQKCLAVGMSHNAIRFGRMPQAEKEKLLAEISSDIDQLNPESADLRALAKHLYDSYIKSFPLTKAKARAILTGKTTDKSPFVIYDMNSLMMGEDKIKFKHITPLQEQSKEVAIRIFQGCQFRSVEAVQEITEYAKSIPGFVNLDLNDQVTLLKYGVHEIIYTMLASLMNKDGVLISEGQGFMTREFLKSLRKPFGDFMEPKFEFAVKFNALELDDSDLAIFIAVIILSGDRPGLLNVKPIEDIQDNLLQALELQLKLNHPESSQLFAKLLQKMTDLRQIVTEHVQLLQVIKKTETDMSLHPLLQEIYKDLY
# SRC1 TRFRET art = counter-screen for PPARgamma SRC-1 recruitment agonists: TR-FRET artefact | TR-FRET detection artefact counter-screen, emission ratio; hits give high values | 99,000 tested, 0.34% active | TR-FRET ratio at 8 µM; in the data active = TR-FRET ratio above about 2300
# SRC3 TRFRET art = flags TR-FRET format artefacts in PPARgamma SRC-3 recruitment agonist screen | TR-FRET ratio at 8 µM | TR-FRET artefact counter-screen, PPARgamma/SRC-3 format; hits give high values | 99,000 tested, 0.39% active
# PPARg SRC-2 ag = promotes SRC-2 coactivator recruitment by human PPARgamma. PPARgamma LBD-SRC-2 recruitment, biochemical. activation, % at 8 µM. 200,000 tested, 0.34% active; in the data active = activation above about 22%;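 note: 0% = vehicle and 100% = reference agonist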
# SRC2 TRFRET art = counter-screen for PPARgamma SRC-2 recruitment agonists: TR-FRET artefact; hits give high values; TR-FRET ratio at 8 µM; 200,000 tested, 0.4% active; AID 1049
# PPARg SRC-3 ag = agonists of human PPARgamma SRC-3 coactivator recruitment. activation, % at 8 µM. biochemical PPARgamma/SRC-3 coactivator recruitment assay. P37231. 200,000 tested, 0.26% active; in the data active = activation above about 23%;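 note: 0% = DMSO and 100% = reference agonist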
# PPARg SRC2 conf = confirmation of agonists of SRC-2 recruitment by human PPARgamma; activation, % at 8 µM; biochemical SRC-2 recruitment by PPARgamma; 790 tested, 52% active; shares compounds with PPARg SRC-3 ag; in the data active = activation above about 22%;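 note: 0% = vehicle alone and 100% = reference agonist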
# PPARg SRC1 conf = human PPARgamma SRC-1 recruitment agonism, confirmation | shares compounds with PPARg SRC-3 ag | activation, % at 8 µM | PPARgamma–SRC-1 coactivator recruitment biochemical assay | 790 tested, 43% active; in the data active = activation above about 20%;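 note: 0% = vehicle wells and 100% = reference agonist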
# PPARg SRC3 ag = confirmation of agonists of SRC-3 recruitment by human PPARgamma. shares compounds with PPARg SRC-3 ag. biochemical PPARgamma-SRC-3 coactivator recruitment, agonist mode. activation, % at 8 µM. 790 tested, 29% active. AID 1301; in the data active = activation above about 24%;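 note: 0% = vehicle wells and 100% = reference agonist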
# Numbers without * were called inactive; · = no result given. Sampled rows, rich in hits. Any-hit rate of the full collection: about 0.9%. Cut-off read from the data, not from the text of the source, unless noted: active = TR-FRET ratio above about 2000; inactive = the rest.
SMILES,PPARg SRC-1 ag,SRC1 TRFRET art,SRC3 TRFRET art,PPARg SRC-2 ag,SRC2 TRFRET art,PPARg SRC-3 ag,PPARg SRC2 conf,PPARg SRC1 conf,PPARg SRC3 ag
CCn1c2ccccc2c2cc(NC(=O)CSc3nccc(=O)[nH]3)ccc21,14.4,2209,1750,3.3,1693,7.4,·,·,·
CCOc1cc(CNc2ccc(N3CCCCC3)cc2)cc(Br)c1OCC(=O)NC(C)(C)C,-0.4,2032,1695,4.7,1719,4.1,·,·,·
COc1ccc(C(=O)COC(=O)CNC(=O)c2ccc(OC)cc2)cc1,10.2,1875,1727,3.2,1522,4.3,·,·,·
CCOC(=O)C1=C(C)Nc2ccccc2N=C1NC(=O)c1cccc(S(=O)(=O)N(C)C)c1,3.5,·,·,4.3,1733,4.3,·,·,·
Nc1ccc2oc(-c3ccc4nc[nH]c4c3)nc2c1,-4.2,·,·,0.7,1494,3.3,·,·,·
Cc1cc(C)c(S(=O)(=O)Nc2c(C)[nH]c(=O)[nH]c2=O)c(C)c1,6.0,·,·,5.5,1492,1.3,·,·,·
Cc1nc2ccc(-c3nc4cc(N)ccc4o3)cc2[nH]1,21.4*,·,·,15.8,1816,18.1,9.6,8.9,7.8
Cn1c(NC2CCCCC2)c(N=O)c(=O)n(C)c1=O,-7.7,1775,1454,-7.0,1378,-1.0,·,·,·
CCn1c(SCC(=O)OC2CCCCC2)nnc1-c1ccncc1,3.1,·,·,29.4*,2048*,13.2,-2.3,-2.9,-2.1
COc1ccc(S(=O)(=O)N(CCc2ccccc2)CC(=O)O)cc1,0.3,·,·,3.5,1397,2.5,·,·,·
CN(C)c1ccc(N2CN=C3SCC(=O)N3C2)cc1,50.5*,·,·,64.1*,2229*,86.4*,6.1,9.5,2.6
O=C(c1ccc(Cn2c(=S)[nH]c3cc4c(cc3c2=O)OCO4)cc1)N1CCN(c2ccccc2)CC1,18.1,2110,1780,-0.8,1767,2.0,·,·,·
CCn1c(=O)cc(SCC(=O)N2CCN(C(=O)c3ccco3)CC2)c2ccccc21,54.3*,·,·,55.5*,2772*,62.9*,33.6*,20.8*,23.6
C#CCNC(=O)C1=C[C@H](C2CCCCC2)C[C@H](OCc2ccc(CO)cc2)O1,24.4*,1703,1716,14.8,1615,2.4,1.0,1.1,1.2
Cc1ccc(S(=O)(=O)Nc2cnn(-c3ccccc3)c(=O)c2Cl)cc1,34.5*,3010*,2439*,38.9*,2289*,27.5*,47.4*,35.1*,27.5*
Cc1ccc(C(C)NC(=O)/C(C#N)=C\c2c(C)[nH]c3ccccc23)cc1 (stereo not drawn),19.1*,·,·,9.8,1569,4.5,5.5,16.6,14.4
COc1ccc(/C=N/c2c(-c3ccco3)nc3ccccn23)cc1OC,33.5*,·,·,23.0*,1874,29.1*,16.9,8.0,5.9
C/C(O)=C(/C=NCC(=O)O)C(=O)Nc1nccs1,-5.2,1886,1728,-2.5,1579,-0.1,·,·,·
COc1ccc(N2CCN(Cc3nc(N)nc(Nc4ccccc4OC)n3)CC2)cc1,2.0,·,·,9.5,1569,2.4,·,·,·
ClCc1csc(-c2ccccc2Cl)n1,18.9,2229,2168*,25.4*,2108*,17.4,27.6*,21.8*,17.4
Cc1nn(C)c(-c2n[nH]c(=S)n2-c2ccccc2)c1Cl,23.7*,2273,2211*,13.7,2081*,20.5,21.6,16.1,17.5
COC(=O)c1cc2c(-c3ccccc3)c(C)c3ccccn3c-2c1C(=O)OC,17.3,·,·,16.2,1968,29.5*,8.0,13.5,3.9
O=C(O)c1cc(-c2ccc3c(c2)OCO3)nc2ccc(Br)cc12,32.9*,2873*,2538*,31.0*,2330*,22.6*,8.8,1.4,7.7
CC(=O)CSc1nc(-c2cccs2)c(C#N)c(=O)[nH]1,16.0,2767*,2268*,25.8*,2150*,17.3,31.2*,19.9*,19.8
Cc1ccc2[nH]c(C)cc(=S)c2c1,25.9*,2798*,2534*,38.1*,2363*,22.2,3.9,6.8,5.0
SMILES,PPARg SRC-1 ag,SRC1 TRFRET art,SRC3 TRFRET art,PPARg SRC-2 ag,SRC2 TRFRET art,PPARg SRC-3 ag,PPARg SRC2 conf,PPARg SRC1 conf,PPARg SRC3 ag
O=C(Nn1c(O)c(C=C2N=c3ccccc3=N2)sc1=S)c1ccccc1Cl,12.3,·,·,19.5,1641,29.8*,25.9*,21.2*,15.6
CCc1cc2c(=O)n(-c3ccccc3)c(=S)[nH]c2s1,27.2*,·,·,37.3*,2026*,40.6*,31.4*,25.4*,23.6
Cc1cccc(CSc2nc(N)c(C#N)c(-c3cccs3)c2C#N)c1,6.8,·,·,22.8*,1646,20.4,13.8,8.3,7.6
COc1ccc(CC(=O)NCc2nnc(SCC(=O)Nc3ccccc3)n2C)cc1,7.2,1814,1639,8.1,1582,1.1,·,·,·
COc1ccc2c(C)cc(=S)[nH]c2c1,31.6*,2499*,2185*,22.0*,1987*,15.2,6.2,6.0,3.9
COc1ccc2c(CC(=O)OCC(=O)Nc3sc4c(c3C#N)CCC(C)C4)coc2c1 (stereo not drawn),-2.3,1826,1547,10.3,1465,1.6,·,·,·
CCOc1ccc(CCNC(=O)CSc2cc(=O)n(C)c3ccccc23)cc1OCC,25.7*,2625*,1967,25.6*,2107*,12.1,31.0*,18.3,19.0
COc1cc(OC)cc(C(=O)NCCCN2CCN(CCCNC(=O)c3cc(OC)cc(OC)c3)CC2)c1,-0.3,1748,1539,-12.3,1493,1.3,·,·,·
N#Cc1cc2c(nc1SCC(=O)Nc1sc3c(c1C#N)CCC3)CCCC2,13.8,·,·,9.8,1572,2.5,·,·,·
COc1ccc(C2Nc3ccccc3C(=O)N2NS(=O)(=O)c2ccccc2)cc1 (stereo not drawn),2.3,1704,1548,0.3,1481,-0.1,·,·,·
COc1ccc(Nc2cnn(-c3nc4ccccc4s3)c(=O)c2Cl)cc1,12.7,2001,1521,4.6,1746,8.2,·,·,·
O=C(CSc1ncnc2c1oc1ccccc12)c1cccs1,51.7*,·,·,30.2*,2091*,69.3*,38.1*,25.2*,22.7
COCCCNc1nc(SCc2ccccc2)nc2sc3c(c12)CCC3,1.8,·,·,-5.7,1553,5.0,·,·,·
CCOc1ccc(-n2cc(-c3ccc(OC)c(OC)c3)[nH]c2=S)cc1,5.0,1719,1461,2.5,1424,4.1,·,·,·
CCOC(=O)Cc1csc(NC(=O)CSc2nc(-c3ccccc3)c(C#N)c(=O)[nH]2)n1,4.6,1835,1539,6.2,1702,0.4,·,·,·
CCSCc1nnc(SCC(=O)Nc2ccc(OC)cc2)n1C,-1.4,1542,1618,5.7,1537,8.1,·,·,·
